According to the supplement of paper PMC10849652:
The full data set covers some 8,800 targets. This sample favours those with a hit. About 0.5% of all pairs of compound and target were hits.

Assays:
Assay in all cases: log2 fold change, soluble protein after heating vs DMSO (PISA); higher = thermal stabilisation; K562 lysate, 10 uM; active = over 0.2 and 3.5 SD of the protein, either way, in both replicates (recomputed)
erlotinib = compound: C#Cc1cccc(Nc2ncnc3cc(OCCOC)c(OCCOC)cc23)c1 [erlotinib]
How it was run: (§1)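 K562 pellets were dounce-homogenised in PBS pH 7.4 containing 1 mM MgCl2, and the crude extract, at 1 mg/mL protein, was exposed to 10 μM compound for 30 min. Aliquots were heated for 3 min across 48°C-58°C, pooled, brought to 0.5% NP-40 at 4°C and spun at 21,000xg for 90 min, with the supernatant taken as soluble protein. TMTpro 16plex LC-MS/MS with equalised channel sums quantified that protein. Values are log-two fold changes in thermal stability relative to solvent controls, taken from duplicates.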

[1] = compound: C/C(=N\NC(=O)C1=CC(=CC=C1)S(=O)(=O)N2CCOCC2)/C3=C(C=CC(=C3)Cl)O
How it was run: as §1

[2] = compound: C1=CC(=CC=C1C2=NC3=C(N2)C=C(C=C3)C(=O)N)OC4=CC=C(C=C4)Cl
How it was run: as §1

[3] = compound: C1=CC2=C(C=CC(=C2)/C=C\3/C(=O)NC(=NCC4=CC=CS4)S3)N=C1
How it was run: as §1

[4] = compound: C1=CC2=NC=CN=C2C=C1/C=C/3\C(=O)NC(=O)S3
How it was run: as §1

[5] = compound: C1=CC=C(C=C1)C2=NC(=C(N2)C3=CC=NC=C3)C4=CC(=C(C=C4)Cl)O
How it was run: as §1

[6] = compound: C1=CC=C2C(=C1)C3=NNC4=CC=CC(=C43)C2=O
How it was run: as §1

[7] = compound: C1CCN(C1)C(=O)NC2=CC=CC(=C2)NC3=NC=C(C(=N3)NCCC4=CN=CN4)Br
How it was run: as §1

[8] = compound: C1CN(CCC1(CC2=CC=C(C=C2)Cl)N)C3=NC=NC4=C3C=CN4
How it was run: as §1

IRAK-1-4 Inhibitor I = compound: C1COCCN1CCN2C3=CC=CC=C3N=C2NC(=O)C4=CC(=CC=C4)[N+](=O)[O-] [IRAK-1-4 Inhibitor I]
How it was run: as §1

Measured: log2 fold change

CSTB (UniProt P04080)
inactive: erlotinib -0.024 | [1] 0.054 | [2] -0.016 | [3] 0.018 | [4] 0.004 | [5] -0.028 | [6] 0.031 | [7] -0.015 | [8] 0.031 | IRAK-1-4 Inhibitor I 0.082

CSNK1G3 (UniProt Q9Y6M4)
inactive: erlotinib -0.115 | [1] -0.018 | [2] 0.097 | [3] 0.149 | [4] 0.073 | [5] -0.043 | [6] 0.234 | [7] 0.018 | [8] 0.079 | IRAK-1-4 Inhibitor I 0.022

DERA (UniProt Q9Y315)
inactive: erlotinib -0.008 | [1] 0.008 | [2] 0.028 | [3] 0.014 | [4] 0.015 | [5] 0.001 | [6] 0.019 | [7] 0.013 | [8] 0.023 | IRAK-1-4 Inhibitor I 0.002

CNST (UniProt Q6PJW8)
inactive: erlotinib 0.044 | [1] -0.013 | [2] 0.05 | [3] 0.01 | [4] -0.004 | [5] 0.007 | [6] -0.054 | [7] -0.022 | [8] 0.036 | IRAK-1-4 Inhibitor I 0.023

COQ9 (UniProt O75208)
inactive: erlotinib -0.015 | [1] -0.075 | [2] -0.001 | [3] 0.041 | [4] 0.046 | [5] 0 | [6] -0.029 | [7] -0.02 | [8] 0.029 | IRAK-1-4 Inhibitor I -0.011

CHMP4A isoform 2 (UniProt Q9BY43)
inactive: erlotinib -0.046 | [1] 0.008 | [2] 0.018 | [3] -0.01 | [4] -0.018 | [5] 0.021 | [6] 0.033 | [7] 0.014 | [8] -0.007 | IRAK-1-4 Inhibitor I -0.016

CLCN3 isoform 2 (UniProt P51790)
Chain of UniProt P51790 (P51790 whole entry, looked up): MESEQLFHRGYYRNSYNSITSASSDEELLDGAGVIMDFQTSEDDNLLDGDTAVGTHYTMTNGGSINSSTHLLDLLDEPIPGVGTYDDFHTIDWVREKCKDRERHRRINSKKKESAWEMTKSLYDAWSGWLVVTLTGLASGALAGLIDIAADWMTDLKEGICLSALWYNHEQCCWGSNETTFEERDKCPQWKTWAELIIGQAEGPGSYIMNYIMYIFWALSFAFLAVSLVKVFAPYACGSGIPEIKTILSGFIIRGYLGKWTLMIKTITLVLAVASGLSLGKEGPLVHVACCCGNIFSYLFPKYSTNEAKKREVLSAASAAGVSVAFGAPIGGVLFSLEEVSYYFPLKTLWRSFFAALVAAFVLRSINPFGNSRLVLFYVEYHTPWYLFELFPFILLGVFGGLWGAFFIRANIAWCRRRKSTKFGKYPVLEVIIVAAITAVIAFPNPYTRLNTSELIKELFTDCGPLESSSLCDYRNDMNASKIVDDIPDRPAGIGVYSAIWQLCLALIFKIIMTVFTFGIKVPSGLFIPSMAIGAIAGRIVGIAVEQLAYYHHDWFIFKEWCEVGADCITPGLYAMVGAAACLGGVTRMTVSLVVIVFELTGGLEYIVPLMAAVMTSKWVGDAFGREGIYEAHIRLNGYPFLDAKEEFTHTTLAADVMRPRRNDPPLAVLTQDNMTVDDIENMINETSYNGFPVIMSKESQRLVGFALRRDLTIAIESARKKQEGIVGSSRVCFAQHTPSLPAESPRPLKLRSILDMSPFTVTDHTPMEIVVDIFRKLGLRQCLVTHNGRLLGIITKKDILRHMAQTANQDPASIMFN
inactive: erlotinib 0.003 | [1] 0.083 | [2] -0.061 | [3] -0.005 | [4] -0.004 | [5] -0.042 | [6] 0.013 | [7] -0.032 | [8] 0.029 | IRAK-1-4 Inhibitor I 0.068

DOK1 (UniProt Q99704)
inactive: erlotinib -0.024 | [1] 0.051 | [2] 0.023 | [3] 0.015 | [4] 0.002 | [5] -0.041 | [6] -0.02 | [7] 0.021 | [8] 0.06 | IRAK-1-4 Inhibitor I 0.021

COG6 (UniProt Q9Y2V7)
Chain of UniProt Q9Y2V7 (Q9Y2V7 whole entry, looked up): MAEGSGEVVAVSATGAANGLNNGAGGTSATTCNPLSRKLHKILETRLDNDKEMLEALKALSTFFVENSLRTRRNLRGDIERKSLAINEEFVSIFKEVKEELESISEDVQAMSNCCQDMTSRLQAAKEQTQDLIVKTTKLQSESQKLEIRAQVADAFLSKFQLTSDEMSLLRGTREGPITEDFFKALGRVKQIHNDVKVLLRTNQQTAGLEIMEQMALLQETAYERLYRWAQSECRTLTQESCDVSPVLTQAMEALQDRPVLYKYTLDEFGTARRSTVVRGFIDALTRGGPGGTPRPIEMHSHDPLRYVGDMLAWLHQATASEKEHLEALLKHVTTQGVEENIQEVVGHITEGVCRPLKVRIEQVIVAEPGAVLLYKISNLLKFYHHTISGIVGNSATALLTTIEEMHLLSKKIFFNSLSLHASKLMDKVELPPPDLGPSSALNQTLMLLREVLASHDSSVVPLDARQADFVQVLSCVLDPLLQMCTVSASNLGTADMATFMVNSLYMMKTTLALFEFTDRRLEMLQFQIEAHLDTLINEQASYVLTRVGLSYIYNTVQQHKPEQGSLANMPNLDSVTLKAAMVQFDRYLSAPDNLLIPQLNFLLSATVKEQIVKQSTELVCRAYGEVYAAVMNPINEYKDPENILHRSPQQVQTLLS
inactive: erlotinib -0.059 | [1] 0.153 | [2] -0.074 | [3] -0.07 | [4] -0.008 | [5] 0.015 | [6] 0.024 | [7] 0.008 | [8] 0.077 | IRAK-1-4 Inhibitor I 0.006

DOCK7 (UniProt Q96N67)
inactive: erlotinib 0.078 | [1] 0.009 | [2] -0.045 | [3] -0.041 | [4] -0.126 | [5] 0.014 | [6] -0.023 | [7] -0.003 | [8] 0.016 | IRAK-1-4 Inhibitor I 0.024

COL6A5 (UniProt A8TX70)
inactive: erlotinib 0.064 | [1] 0.161 | [2] 0.02 | [3] -0.062 | [4] -0.167 | [5] 0.027 | [6] 0.014 | [7] 0.014 | [8] -0.052 | IRAK-1-4 Inhibitor I 0.046

CKS1B (UniProt P61024)
Chain of UniProt P61024 (P61024 whole entry, looked up): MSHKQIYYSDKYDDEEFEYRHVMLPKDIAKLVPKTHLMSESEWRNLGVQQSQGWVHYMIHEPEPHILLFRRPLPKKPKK
inactive: erlotinib -0.058 | [1] -0.097 | [2] -0.037 | [3] 0.042 | [4] 0.008 | [5] 0.121 | [6] 0.092 | [7] 0.038 | [8] -0.012 | IRAK-1-4 Inhibitor I -0.018

CTNND1 isoform 3 (UniProt O60716)
Chain of UniProt O60716 (O60716 whole entry, looked up): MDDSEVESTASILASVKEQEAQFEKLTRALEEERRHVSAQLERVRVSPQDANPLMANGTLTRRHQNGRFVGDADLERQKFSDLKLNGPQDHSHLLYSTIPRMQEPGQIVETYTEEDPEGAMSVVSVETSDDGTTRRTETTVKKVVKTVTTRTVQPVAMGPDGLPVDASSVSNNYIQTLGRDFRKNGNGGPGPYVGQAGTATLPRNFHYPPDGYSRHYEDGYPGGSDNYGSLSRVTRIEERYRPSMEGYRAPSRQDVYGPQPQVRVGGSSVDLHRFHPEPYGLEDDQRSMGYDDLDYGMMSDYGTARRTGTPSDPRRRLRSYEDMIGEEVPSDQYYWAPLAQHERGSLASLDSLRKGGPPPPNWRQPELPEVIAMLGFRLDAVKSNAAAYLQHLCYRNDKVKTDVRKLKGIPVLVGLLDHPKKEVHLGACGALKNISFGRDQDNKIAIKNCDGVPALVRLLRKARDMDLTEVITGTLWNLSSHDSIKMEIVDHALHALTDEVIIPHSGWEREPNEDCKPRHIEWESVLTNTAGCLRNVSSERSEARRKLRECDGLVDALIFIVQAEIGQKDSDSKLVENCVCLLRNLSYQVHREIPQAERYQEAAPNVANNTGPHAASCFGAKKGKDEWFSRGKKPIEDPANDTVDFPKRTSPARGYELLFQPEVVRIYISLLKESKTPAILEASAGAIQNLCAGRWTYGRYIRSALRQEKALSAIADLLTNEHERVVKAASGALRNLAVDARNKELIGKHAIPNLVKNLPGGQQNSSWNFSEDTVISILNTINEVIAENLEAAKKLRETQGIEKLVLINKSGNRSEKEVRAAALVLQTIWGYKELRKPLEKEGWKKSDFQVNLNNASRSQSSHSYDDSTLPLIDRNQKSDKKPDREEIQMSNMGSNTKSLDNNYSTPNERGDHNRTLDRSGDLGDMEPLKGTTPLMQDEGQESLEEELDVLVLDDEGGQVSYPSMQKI
inactive: erlotinib -0.002 | [1] -0.039 | [2] -0.024 | [3] -0.045 | [4] 0.003 | [5] 0.087 | [6] -0.093 | [7] 0.009 | [8] 0.022 | IRAK-1-4 Inhibitor I 0.004

CNOT2 (UniProt Q9NZN8)
inactive: erlotinib 0.016 | [1] 0.013 | [2] 0.021 | [3] 0.015 | [4] -0.016 | [5] -0.011 | [6] 0.014 | [7] 0.004 | [8] 0.012 | IRAK-1-4 Inhibitor I 0.007

CYCS (UniProt P99999)
inactive: erlotinib -0.022 | [1] -0.121 | [2] -0.019 | [3] -0.006 | [4] 0.003 | [5] 0.008 | [6] 0.02 | [7] 0.011 | [8] 0.002 | IRAK-1-4 Inhibitor I -0.005

CHURC1 isoform 2 (UniProt Q8WUH1)
Chain of UniProt Q8WUH1 (Q8WUH1 whole entry, looked up): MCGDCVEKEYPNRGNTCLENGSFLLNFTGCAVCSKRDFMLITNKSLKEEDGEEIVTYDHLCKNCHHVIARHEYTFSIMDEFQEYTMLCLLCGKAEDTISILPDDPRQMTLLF
inactive: erlotinib 0.05 | [1] -0.13 | [2] -0.021 | [3] -0.003 | [4] 0.015 | [5] 0.079 | [6] 0.002 | [7] -0.017 | [8] 0.058 | IRAK-1-4 Inhibitor I -0.002

DDB2 (UniProt Q92466)
inactive: erlotinib -0.007 | [1] -0.028 | [2] 0.07 | [3] 0.052 | [4] 0.064 | [5] -0.024 | [6] 0 | [7] -0.075 | [8] -0.041 | IRAK-1-4 Inhibitor I 0.026

DLG3 isoform 2 (UniProt Q92796)
Chain of UniProt Q92796 (Q92796 whole entry, looked up): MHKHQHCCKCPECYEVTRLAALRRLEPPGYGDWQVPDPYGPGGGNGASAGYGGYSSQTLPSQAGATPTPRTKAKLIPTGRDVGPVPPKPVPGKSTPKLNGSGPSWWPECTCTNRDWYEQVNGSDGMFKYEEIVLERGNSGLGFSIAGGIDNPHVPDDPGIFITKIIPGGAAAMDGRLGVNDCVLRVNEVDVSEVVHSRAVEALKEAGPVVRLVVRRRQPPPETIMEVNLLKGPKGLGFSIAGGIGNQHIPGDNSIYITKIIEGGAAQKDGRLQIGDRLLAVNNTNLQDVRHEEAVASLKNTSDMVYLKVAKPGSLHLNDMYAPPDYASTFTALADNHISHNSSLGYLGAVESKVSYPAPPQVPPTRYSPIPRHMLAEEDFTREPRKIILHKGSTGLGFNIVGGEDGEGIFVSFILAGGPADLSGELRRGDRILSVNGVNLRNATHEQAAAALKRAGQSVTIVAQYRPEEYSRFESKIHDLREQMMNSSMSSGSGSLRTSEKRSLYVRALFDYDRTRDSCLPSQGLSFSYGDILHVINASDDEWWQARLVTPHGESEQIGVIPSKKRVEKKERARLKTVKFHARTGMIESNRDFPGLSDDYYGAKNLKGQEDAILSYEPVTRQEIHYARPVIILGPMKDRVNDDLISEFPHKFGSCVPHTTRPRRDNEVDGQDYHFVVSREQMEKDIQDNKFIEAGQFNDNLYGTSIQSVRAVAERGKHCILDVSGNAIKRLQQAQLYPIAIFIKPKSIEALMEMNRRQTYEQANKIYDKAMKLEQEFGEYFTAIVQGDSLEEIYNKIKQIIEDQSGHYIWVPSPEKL
inactive: erlotinib -0.048 | [1] -0.085 | [2] 0.073 | [3] 0.002 | [4] -0.046 | [5] -0.012 | [6] -0.013 | [7] 0.019 | [8] -0.001 | IRAK-1-4 Inhibitor I -0.056

CXorf38 (UniProt Q8TB03)
inactive: erlotinib 0.068 | [1] 0.067 | [2] -0.003 | [3] 0.01 | [4] 0.042 | [5] 0.013 | [6] 0.012 | [7] -0.058 | [8] -0.031 | IRAK-1-4 Inhibitor I 0.026

CLUH (UniProt O75153)
inactive: erlotinib -0.011 | [1] 0.018 | [2] -0.006 | [3] 0.051 | [4] 0.21 | [5] -0.013 | [6] -0.014 | [7] -0.009 | [8] -0.005 | IRAK-1-4 Inhibitor I -0.007

COG2 (UniProt Q14746)
inactive: erlotinib 0.009 | [1] 0.036 | [2] -0.021 | [3] -0.022 | [4] -0.032 | [5] -0.017 | [6] -0.001 | [7] 0.011 | [8] 0.031 | IRAK-1-4 Inhibitor I 0.03

DICER1 (UniProt Q9UPY3)
inactive: erlotinib 0.013 | [1] -0.088 | [2] -0.056 | [3] -0.023 | [4] -0.027 | [5] 0.03 | [6] -0.025 | [7] -0.064 | [8] -0.042 | IRAK-1-4 Inhibitor I -0.016

DGCR8 (UniProt Q8WYQ5)
Chain of UniProt Q8WYQ5 (Q8WYQ5 whole entry, looked up): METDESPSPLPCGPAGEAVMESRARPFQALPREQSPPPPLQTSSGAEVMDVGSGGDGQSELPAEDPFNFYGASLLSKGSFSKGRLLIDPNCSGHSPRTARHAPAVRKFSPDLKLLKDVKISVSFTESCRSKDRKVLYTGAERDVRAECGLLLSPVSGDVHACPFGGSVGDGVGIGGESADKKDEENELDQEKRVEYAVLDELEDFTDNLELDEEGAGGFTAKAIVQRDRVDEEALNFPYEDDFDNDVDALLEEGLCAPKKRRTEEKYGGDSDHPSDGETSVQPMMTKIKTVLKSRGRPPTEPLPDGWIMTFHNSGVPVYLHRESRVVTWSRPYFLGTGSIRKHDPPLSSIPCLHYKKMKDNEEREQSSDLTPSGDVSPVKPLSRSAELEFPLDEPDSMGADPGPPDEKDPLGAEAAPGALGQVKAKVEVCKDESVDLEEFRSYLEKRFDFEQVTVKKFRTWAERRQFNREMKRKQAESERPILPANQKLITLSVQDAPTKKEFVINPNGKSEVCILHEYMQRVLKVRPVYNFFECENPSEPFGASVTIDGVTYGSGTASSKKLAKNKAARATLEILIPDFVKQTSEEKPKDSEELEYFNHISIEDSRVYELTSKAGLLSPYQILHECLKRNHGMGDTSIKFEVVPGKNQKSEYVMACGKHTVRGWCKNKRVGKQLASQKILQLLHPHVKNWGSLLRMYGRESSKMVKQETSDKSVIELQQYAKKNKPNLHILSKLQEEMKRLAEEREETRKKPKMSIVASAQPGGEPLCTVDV
inactive: erlotinib 0.045 | [1] -0.026 | [2] 0.019 | [3] 0.023 | [4] -0.057 | [5] 0.002 | [6] -0.011 | [7] -0.019 | [8] 0 | IRAK-1-4 Inhibitor I -0.038

CHUK (UniProt O15111)
inactive: erlotinib -0.005 | [1] 0.114 | [2] -0.076 | [3] 0.01 | [4] -0.019 | [5] 0.022 | [6] 0.015 | [7] -0.002 | [8] -0.002 | IRAK-1-4 Inhibitor I -0.044

DARS (UniProt P14868)
inactive: erlotinib 0.006 | [1] 0.037 | [2] -0.039 | [3] 0.027 | [4] 0.019 | [5] -0.004 | [6] -0.04 | [7] -0.012 | [8] -0.024 | IRAK-1-4 Inhibitor I -0.041

CXXC1 isoform 2 (UniProt Q9P0U4)
inactive: erlotinib 0.02 | [1] -0.031 | [2] -0.051 | [3] 0.029 | [4] -0.085 | [5] -0.036 | [6] -0.088 | [7] 0.082 | [8] 0.04 | IRAK-1-4 Inhibitor I 0.059

DPM1 (UniProt O60762)
Chain of UniProt O60762 (O60762 whole entry, looked up): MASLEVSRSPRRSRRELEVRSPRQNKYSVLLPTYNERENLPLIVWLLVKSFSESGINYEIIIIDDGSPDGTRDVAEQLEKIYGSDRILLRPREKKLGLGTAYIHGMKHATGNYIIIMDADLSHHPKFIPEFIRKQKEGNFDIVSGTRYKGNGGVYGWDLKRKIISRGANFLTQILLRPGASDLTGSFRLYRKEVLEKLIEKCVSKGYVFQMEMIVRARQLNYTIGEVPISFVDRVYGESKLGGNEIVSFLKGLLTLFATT
inactive: erlotinib -0.009 | [1] -0.039 | [2] -0.036 | [3] 0.056 | [4] -0.015 | [5] -0.007 | [6] 0.041 | [7] -0.022 | [8] -0.014 | IRAK-1-4 Inhibitor I -0.008

CWC22 (UniProt Q9HCG8)
inactive: erlotinib 0.058 | [1] 0.006 | [2] -0.046 | [3] -0.009 | [4] -0.032 | [5] -0.025 | [6] -0.092 | [7] -0.014 | [8] -0.006 | IRAK-1-4 Inhibitor I -0.017

CLPTM1L (UniProt Q96KA5)
Chain of UniProt Q96KA5 (Q96KA5 whole entry, looked up): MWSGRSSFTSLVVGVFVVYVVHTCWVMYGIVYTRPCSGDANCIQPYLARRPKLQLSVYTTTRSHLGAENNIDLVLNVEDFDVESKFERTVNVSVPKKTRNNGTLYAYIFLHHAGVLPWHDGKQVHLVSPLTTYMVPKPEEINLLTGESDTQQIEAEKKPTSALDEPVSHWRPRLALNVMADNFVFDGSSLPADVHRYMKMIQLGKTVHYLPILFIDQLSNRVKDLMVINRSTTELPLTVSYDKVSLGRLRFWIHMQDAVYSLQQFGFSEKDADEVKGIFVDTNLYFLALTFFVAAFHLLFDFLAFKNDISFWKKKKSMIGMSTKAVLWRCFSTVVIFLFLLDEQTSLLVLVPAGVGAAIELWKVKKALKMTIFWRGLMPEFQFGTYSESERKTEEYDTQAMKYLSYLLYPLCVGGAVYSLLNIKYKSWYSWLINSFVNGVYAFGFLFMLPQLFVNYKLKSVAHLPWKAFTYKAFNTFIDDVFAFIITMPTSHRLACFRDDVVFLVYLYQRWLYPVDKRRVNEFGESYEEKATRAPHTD
inactive: erlotinib -0.019 | [1] 0.014 | [2] -0.143 | [3] -0.01 | [4] 0.009 | [5] -0.052 | [6] -0.197 | [7] -0.059 | [8] 0.091 | IRAK-1-4 Inhibitor I -0.01
